The values that follow come from PubChem BioAssay AID1508601 (ICCB-Longwood Screening Facility, Harvard Medical School, 2020).

SMILES strings stand for the structures. The campaign covered roughly 5,700 compounds. About 85 (1%) were called active. The sample holds actives, similar compounds and a random draw of the others, so the mix is not that of the screen. Rule as the data show it: active = p53-positive nuclei above about 36% (passing the limit was not always enough); inactive = the rest.

The nature of assay [1]: p53 stabilisation in HPV-positive human cells, imaging, p53-positive nuclei imaging, 24 h, 48 h (AID 1508601). The settings on record: 24/48 h.
Assay [2] has as its target Cellular tumor antigen p53 (Homo sapiens) (UniProt P04637). The description is as above. The settings on record: 24/48 h, stronger effect = higher value.
The mark [3] stands for this setting: measured here: cell number at 24 h, Library stock concentration: 3.33 mM.
The mark [4] stands for this setting: measured here: cell number at 24 h, Library stock concentration: 10 mM.
Where [5] appears, read: measured here: cell number at 48 h, Library stock concentration: 3.33 mM.
The mark [6] stands for this setting: measured here: cell number at 48 h, Library stock concentration: 10 mM.
[7] abbreviates: Library stock concentration: 3.33 mM.
[8] abbreviates: Library stock concentration: 10 mM.
Setting [9] is: measured here: p53 positive nuclei at 24 h, Library stock concentration: 3.33 mM.
The mark [10] stands for this setting: measured here: p53 positive nuclei at 24 h, Library stock concentration: 10 mM.
The mark [11] stands for this setting: measured here: cell number at 24 h, Library stock concentration: 80 uM.
Setting [12] is: measured here: cell number at 24 h, Library stock concentration: 400 uM.
Setting [13] is: measured here: cell number at 24 h, Library stock concentration: 2 mM.
Where [14] appears, read: measured here: cell number at 48 h, Library stock concentration: 80 uM.
Where [15] appears, read: measured here: cell number at 48 h, Library stock concentration: 400 uM.
Setting [16] is: measured here: cell number at 48 h, Library stock concentration: 2 mM.
The mark [17] stands for this setting: Library stock concentration: 80 uM.
Where [18] appears, read: Library stock concentration: 400 uM.
Setting [19] is: Library stock concentration: 2 mM.
The mark [20] stands for this setting: measured here: p53 positive nuclei at 24 h, Library stock concentration: 80 uM.
The mark [21] stands for this setting: measured here: p53 positive nuclei at 24 h, Library stock concentration: 400 uM.
[22] abbreviates: measured here: p53 positive nuclei at 24 h, Library stock concentration: 2 mM.

Chain of Cellular tumor antigen p53 (Homo sapiens) (P04637 whole entry, looked up): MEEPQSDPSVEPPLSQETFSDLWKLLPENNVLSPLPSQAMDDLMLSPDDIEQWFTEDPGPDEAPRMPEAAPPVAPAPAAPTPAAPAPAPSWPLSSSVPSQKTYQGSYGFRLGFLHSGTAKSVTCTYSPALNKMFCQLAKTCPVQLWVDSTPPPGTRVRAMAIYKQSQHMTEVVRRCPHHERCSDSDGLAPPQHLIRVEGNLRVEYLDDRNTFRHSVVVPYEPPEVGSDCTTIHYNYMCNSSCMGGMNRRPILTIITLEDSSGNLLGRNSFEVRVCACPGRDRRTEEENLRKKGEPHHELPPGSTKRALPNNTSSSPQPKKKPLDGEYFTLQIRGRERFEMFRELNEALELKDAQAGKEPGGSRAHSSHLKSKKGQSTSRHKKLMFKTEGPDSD

In the case of `COc1cc(OC)c2c(=O)[nH]c(-c3cc(C)c(OCCO)c(C)c3)nc2c1`, the nuclei count, normalised in assay [1] (measured here: cell number at 24 h, Library stock concentration: 46 uM) worked out at 114%; in assay [1] (measured here: cell number at 24 h, Library stock concentration: 278 uM), 107%; in assay [1] (measured here: cell number at 24 h, Library stock concentration: 1.67 mM) it was 118%; in assay [1] (setting [3]), 108%; in assay [1] (setting [4]), 109%; in assay [1] (measured here: cell number at 48 h, Library stock concentration: 46 uM), 111%. Also, the nuclei count, normalised in assay [1] (measured here: cell number at 48 h, Library stock concentration: 278 uM) is 108%; in assay [1] (measured here: cell number at 48 h, Library stock concentration: 1.67 mM), 107%; in assay [1] (setting [5]), 103%; in assay [1] (setting [6]), 108%. Further, the p53-positive nuclei, normalised is 0.0206% (inactive) in assay [2] (Library stock concentration: 46 uM); 0.323% (inactive) in assay [2] (Library stock concentration: 278 uM); 0.07% (inactive) in assay [2] (Library stock concentration: 1.67 mM); 0.152% (inactive) in assay [2] (setting [7]); -0.223% (inactive) in assay [2] (setting [8]); -0.102% in assay [2] (measured here: p53 positive nuclei at 24 h, Library stock concentration: 46 uM). For the same compound, the p53-positive nuclei, normalised in assay [2] (measured here: p53 positive nuclei at 24 h, Library stock concentration: 278 uM) was 0.166%; in assay [2] (measured here: p53 positive nuclei at 24 h, Library stock concentration: 1.67 mM) it was -0.00477%; in assay [2] (setting [9]), 0.0179%; in assay [2] (setting [10]) it was -0.153%.
Take `CC(C)c1nn(-c2c(Cl)cccc2Cl)c2nc(Cc3ccc(OCCO)cc3)[nH]c(=O)c12`: the nuclei count, normalised in assay [1] (setting [11]) was determined as 64.8%; in assay [1] (setting [12]), 36%; in assay [1] (setting [13]), 26.2%; in assay [1] (setting [4]) it was 26.4%; in assay [1] (setting [14]) it was 50.6%; in assay [1] (setting [15]), 25.1%. Also, the nuclei count, normalised in assay [1] (setting [16]) stood at 17.9%; in assay [1] (setting [6]) it was 18.4%. Moreover, the p53-positive nuclei, normalised was 27.9% (inactive) in assay [2] (setting [17]); 67% (active) in assay [2] (setting [18]); 32.9% (inactive) in assay [2] (setting [19]); 34.7% (inactive) in assay [2] (setting [8]); 18.6% in assay [2] (setting [20]); 19.1% in assay [2] (setting [21]). In addition, the p53-positive nuclei, normalised in assay [2] (setting [22]) stood at 6.59%; in assay [2] (setting [10]), 4.85%.
Take `OC(c1cc(C(F)(F)F)nc2c(C(F)(F)F)cccc12)[C@H]1CCCCN1` (some centres undefined): the nuclei count, normalised in assay [1] (measured here: cell number at 24 h, Library stock concentration: 500 nM) came to 110%; in assay [1] (measured here: cell number at 24 h, Library stock concentration: 1.5 uM) it was 109%; in assay [1] (measured here: cell number at 24 h, Library stock concentration: 4.6 uM) it was 109%; in assay [1] (measured here: cell number at 24 h, Library stock concentration: 13.7 uM), 101%; in assay [1] (measured here: cell number at 24 h, Library stock concentration: 41 uM), 117%; in assay [1] (measured here: cell number at 24 h, Library stock concentration: 123 uM), 109%. The nuclei count, normalised in assay [1] (measured here: cell number at 24 h, Library stock concentration: 370 uM) turned out to be 109%; in assay [1] (measured here: cell number at 24 h, Library stock concentration: 1.111 mM), 110%; in assay [1] (setting [3]) it was 95.3%; in assay [1] (measured here: cell number at 24 h, Library stock concentration: 3.333 mM), 112%; in assay [1] (setting [4]), 86.2%; in assay [1] (measured here: cell number at 48 h, Library stock concentration: 500 nM), 105%. Besides, the nuclei count, normalised in assay [1] (measured here: cell number at 48 h, Library stock concentration: 1.5 uM) turned out to be 105%; in assay [1] (measured here: cell number at 48 h, Library stock concentration: 4.6 uM), 112%; in assay [1] (measured here: cell number at 48 h, Library stock concentration: 13.7 uM), 103%; in assay [1] (measured here: cell number at 48 h, Library stock concentration: 41 uM) it was 120%; in assay [1] (measured here: cell number at 48 h, Library stock concentration: 123 uM), 113%; in assay [1] (measured here: cell number at 48 h, Library stock concentration: 370 uM), 110%. For the same compound, the nuclei count, normalised stood at 113% in assay [1] (measured here: cell number at 48 h, Library stock concentration: 1.111 mM); 94.9% in assay [1] (setting [5]); 116% in assay [1] (measured here: cell number at 48 h, Library stock concentration: 3.333 mM); 99.6% in assay [1] (setting [6]). Besides, the p53-positive nuclei, normalised is -0.00517% (inactive) in assay [2] (Library stock concentration: 500 nM); -0.125% (inactive) in assay [2] (Library stock concentration: 1.5 uM); 0.0484% (inactive) in assay [2] (Library stock concentration: 4.6 uM); -0.00344% (inactive) in assay [2] (Library stock concentration: 13.7 uM); -0.185% (inactive) in assay [2] (Library stock concentration: 41 uM); -0.102% (inactive) in assay [2] (Library stock concentration: 123 uM). Further, the p53-positive nuclei, normalised in assay [2] (Library stock concentration: 370 uM) was -0.0936% (inactive); in assay [2] (Library stock concentration: 1.111 mM), -0.065% (inactive); in assay [2] (setting [7]) it was 4.69% (inactive); in assay [2] (Library stock concentration: 3.333 mM), -0.144% (inactive); in assay [2] (setting [8]) it was 1.04% (inactive); in assay [2] (measured here: p53 positive nuclei at 24 h, Library stock concentration: 500 nM) it was 0.0755%. In addition, the p53-positive nuclei, normalised in assay [2] (measured here: p53 positive nuclei at 24 h, Library stock concentration: 1.5 uM) was -0.239%; in assay [2] (measured here: p53 positive nuclei at 24 h, Library stock concentration: 4.6 uM), -0.0294%; in assay [2] (measured here: p53 positive nuclei at 24 h, Library stock concentration: 13.7 uM), -0.185%; in assay [2] (measured here: p53 positive nuclei at 24 h, Library stock concentration: 41 uM), -0.239%; in assay [2] (measured here: p53 positive nuclei at 24 h, Library stock concentration: 123 uM), -0.134%; in assay [2] (measured here: p53 positive nuclei at 24 h, Library stock concentration: 370 uM), -0.187%. In addition, the p53-positive nuclei, normalised in assay [2] (measured here: p53 positive nuclei at 24 h, Library stock concentration: 1.111 mM) is -0.0384%; in assay [2] (setting [9]) it was 2.85%; in assay [2] (measured here: p53 positive nuclei at 24 h, Library stock concentration: 3.333 mM), -0.036%; in assay [2] (setting [10]), 1.37%.
Consider `COC(=O)C1C(O)CC[C@H]2CN3CCc4c([nH]c5ccccc45)[C@@H]3C[C@H]12` (some centres undefined), for which the nuclei count, normalised worked out at 104% in assay [1] (setting [3]) and 106% in assay [1] (setting [5]). For the same compound, the p53-positive nuclei, normalised in assay [2] (setting [7]) was -0.11% (inactive); in assay [2] (setting [9]) it was -0.356%.
For the compound `CCCCCCCCCCCCCCP(=O)(O)O`, the nuclei count, normalised in assay [1] (measured here: cell number at 24 h, concentration not given here) was determined as 105%; in assay [1] (measured here: cell number at 48 h, concentration not given here), 107%. The p53-positive nuclei, normalised in assay [2] (concentration not given here) is -0.0194% (inactive); in assay [2] (measured here: p53 positive nuclei at 24 h, concentration not given here) it was -0.0488%.
With `COc1ccc(N(C(=O)Nc2c(C)cccc2C)c2cc(Nc3ccc(N4CCN(C)CC4)cc3OC)ncn2)c(OC)c1`, the nuclei count, normalised in assay [1] (setting [11]) came out at 104%; in assay [1] (setting [12]), 93.8%; in assay [1] (setting [13]), 82.3%; in assay [1] (setting [4]), 66%; in assay [1] (setting [14]), 104%; in assay [1] (setting [15]) it was 90.4%. The nuclei count, normalised was determined as 64.8% in assay [1] (setting [16]) and 66.4% in assay [1] (setting [6]). Besides, the p53-positive nuclei, normalised in assay [2] (setting [17]) was -0.0182% (inactive); in assay [2] (setting [18]), -0.151% (inactive); in assay [2] (setting [19]), -0.0629% (inactive); in assay [2] (setting [8]), 0.104% (inactive); in assay [2] (setting [20]), -0.103%; in assay [2] (setting [21]), -0.0385%. The values for the p53-positive nuclei, normalised in assay [2] (setting [22]) and in assay [2] (setting [10]) were -0.0916% and -0.0741%, respectively.
